Compound activity from PubChem.
Tb PYK inh: T. brucei pyruvate kinase inhibition; Q57TT1; TbPYK enzyme, Kinase-Glo Plus ATP luminescence, 45 min; Potency, µM (series often up to 76.8 µM), most hits filed as inhibitors; 0.12% of 410,000 active; AID 624173; further: nearly all actives have a fitted effect of over 50% in size
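Screened from lowest to highest concentration, compounds were pinned into TbPYK/substrate mixtures, and ADP (130 uM final) was added. Plates sat at room temperature for 45 min prior to Kinase-Glo Plus detection by luminescence.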
Sm TGR block: blocks Schistosoma mansoni thioredoxin glutathione reductase; Q962Y6; purified TGR, DTNB reduction, TNB absorbance 405 nm; Potency, µM (doses to about 114 µM), most hits filed as inhibitors; 3% of 360,000 active; AID 485364; further: nearly all actives have a fitted effect of over 60% in size
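TGR 20 nM + NADPH 100 uM (dispensed conc.), cpd preinc 15 min RT; start with NADPH (500 uM addition) then DTNB (15 mM addition). Kinetic TNB absorbance, 405 nm filter. Four-parameter Hill fit across titration.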
Shiga toxin inh: Shiga toxin inhibition. 9.2% of 290,000 active. inhibition, % at 38.7 µM. AID 2315. Vero cells, Shiga toxin protein synthesis inhibition reporter; in the data active means inhibition mostly above about 28%, no sharp cut-off; inactive means mostly below about 43%
CHX counter: affects cycloheximide protein synthesis inhibition readout, counter-screen; cell reporter, cycloheximide protein synthesis inhibition counterscreen; max response, %; AID 2314; 12% of 300,000 active; in the data active means max response mostly above about 13%, no sharp cut-off; inactive means mostly below about 14%; further: read at 38.3 µM for the half of the compounds with a filed dose
LmPK inh: inhibitors of Leishmania mexicana pyruvate kinase; Q27686; purified LmPK, Kinase-Glo ATP luminescence, 1 h; Potency, µM (titrated, usually from 57.5 µM), hits mostly inhibitors; 0.37% of 290,000 active
Target sequence (Q27686 whole entry, looked up): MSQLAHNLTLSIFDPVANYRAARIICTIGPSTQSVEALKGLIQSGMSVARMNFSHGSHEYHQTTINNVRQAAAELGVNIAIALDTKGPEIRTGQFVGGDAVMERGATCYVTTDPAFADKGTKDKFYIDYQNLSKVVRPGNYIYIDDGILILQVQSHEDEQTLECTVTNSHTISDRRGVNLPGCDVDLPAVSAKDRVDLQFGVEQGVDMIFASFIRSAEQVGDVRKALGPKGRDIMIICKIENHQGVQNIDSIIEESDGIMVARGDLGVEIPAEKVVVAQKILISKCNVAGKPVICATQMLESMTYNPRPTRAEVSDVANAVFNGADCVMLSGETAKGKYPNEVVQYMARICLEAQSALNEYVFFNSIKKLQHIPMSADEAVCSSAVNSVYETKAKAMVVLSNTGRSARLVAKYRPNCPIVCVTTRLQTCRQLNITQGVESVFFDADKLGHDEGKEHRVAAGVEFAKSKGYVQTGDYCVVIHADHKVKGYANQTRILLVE
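In 50 mM imidazole pH 7.2 with 7 mM MgCl2, LmPK (0.1 nM) turned over PEP (0.5 mM) and ADP (0.1 mM) for 1 h at room temperature. Luciferase read-out of ATP.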
FBPA Giardia inh: inhibitors of Giardia lamblia fructose-1,6-bisphosphate aldolase. A8B2U2. Potency, µM (series often up to 59.6 µM), actives largely listed as inhibitors. AID 2451. 0.71% of 290,000 active. purified Giardia FBPA; further: nearly all actives have a fitted effect of over 55% in size
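40 nM FBPA preincubated 10 min at RT with compound (up to 57.5 uM final), then substrate plus GAPDH/TPI/NAD/arsenate coupling and diaphorase/resazurin added. Fluorescence read after 20 min at RT, 525/598 nm.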
A number is an active result; i = inactive; ? = inconclusive; nt = not tested or not shown; + = active, no number; [ ] = remark or other dose. The sample as a whole holds a higher share of hits than the screen did. Unless noted, the call rests on the fitted dose curve; in most records, active means well fitted curve in the direction sought with a large enough effect; inconclusive means small, poorly fitted or top-dose-only effect, or another doubt; inactive means no such curve, though single readings can be large; an effect the other way counts as inactive or inconclusive.

SMILES	Tb PYK inh	Sm TGR block	Shiga toxin inh	CHX counter	LmPK inh	FBPA Giardia inh
O=[N+]([O-])c1cccc(OCc2cn3cccnc3n2)c1	i	i	i	20	i	i
CN=C(C)c1c(O)c2ccccc2oc1=O	i	i	i	18	i	i
CC(=O)c1cccc(OCc2cc(C(=O)N(C)CCc3cnn(C)c3)no2)c1	i	i	i	i	i	nt
COc1ccc(NC(=O)c2cc(Br)c(Br)s2)cn1	i	i	91	24	i	?
Cc1cc(C)cc(-n2ncc3c2CCCC3NC(=O)c2cc(C)n(C)n2)c1 (stereo not drawn)	i	i	36.1	21.7	i	i
CCOC(=O)c1c(NC(=O)CN2CCN(C)CC2)sc(C(=O)Nc2ccccc2)c1C	i	i	i	28	i	i
COC(=O)c1ccc(NC(=O)Nc2ccc(F)cc2F)cc1	i	i	142.7	36.7	i	i
Cc1ccc(C(=O)NC2CCCCCC2)cc1S(=O)(=O)N1CCOCC1	i	i	i	28	i	nt
CCC(C)n1c(=N)c(C(=O)NC2CCCCC2)cc2c(=O)n3cc(C)ccc3nc21 (stereo not drawn)	i	i	nt	nt	nt	nt
CC(=O)c1ccc(N2CCN(C(=O)C3CCCN(S(=O)(=O)c4ccc(Br)s4)C3)CC2)cc1 (stereo not drawn)	i	i	nt	nt	nt	nt
CCc1ccc(CNC(=O)CCc2nnc(Cc3cccc(C(F)(F)F)c3)o2)nc1	i	i	i	i	i	i
CC(C)=CCC/C(C)=C/CO/N=C1/C[C@@H](O)[C@@H](O)[C@@H]2[C@@H]3C(=O)N(C(C)(C)C)C(=O)[C@H]3CC[C@@H]12	nt	nt	nt	nt	nt	i[12.9 µM]
COc1ccc(CCNC(=O)c2sc3nc4n(c(=O)c3c2C)CCCC4)cc1OC	i	35.5µM	nt	nt	nt	nt
COc1ccc(NC(=O)CC2C(=O)N(c3cccc(OC)c3)C(=O)N2CCc2cccs2)cc1 (stereo not drawn)	i	i	nt	nt	nt	nt
COc1cc(OC)c(OC)cc1/C=N/Nc1ccc(Cl)nn1	i	i	i	i	i	i
COC(=O)c1nn(-c2ccc(-c3ccccc3)cc2)cc1O	i	i	i	29	16µM	i
O=C(Nc1ccc2c(c1)OCCO2)NC1CCCCC1	i	i	53	44	i	i
CC(/C=C\C=C\c1ccccc1)=N\NC(=O)c1cncc(Br)c1	i	39.8µM	i	i	i	i
Cc1nc2ccccc2c(=O)n1-c1ccccc1Cl	i	nt	nt	nt	nt	nt
COc1ccc(NC(=O)COC(=O)c2cc(C)oc2C)c([N+](=O)[O-])c1	i	?	nt	nt	nt	nt
Cc1ccc(OCC(=O)N2CCC(C)CC2)c([N+](=O)[O-])n1	i	?	nt	nt	nt	nt
CC(=O)c1ccc(NC(=O)c2ccc(-c3ccc(Cl)cc3)o2)cc1	i	39.8µM	nt	nt	nt	nt
COc1ccc(S(=O)(=O)N2CCN(C(=O)c3c(C)nn(-c4ccccc4)c3C)CC2)cc1	i	i	nt	nt	nt	nt
O=C(CSc1nc(=O)n(Cc2ccco2)c2c1CCC2)NCc1ccc(Cl)cc1	i	i	nt	nt	nt	nt
COC(CN(C(=O)CCl)C(C(=O)NC1CCCC(C)C1C)c1ccc(C)cc1)OC (stereo not drawn)	i	39.8µM	i	i	i	i
SMILES	Tb PYK inh	Sm TGR block	Shiga toxin inh	CHX counter	LmPK inh	FBPA Giardia inh
COc1cccc(OCc2cc(/C=N/Nc3ccc(C(=O)O)cc3)ccc2OC)c1	i	i	53	41	i	i
CN(C)N(C(=O)c1cc(-c2cccs2)nn1-c1ccccc1)C1CCS(=O)(=O)C1 (stereo not drawn)	i	i	nt	nt	nt	nt
N#C/C(=C\c1cccnc1)C(=O)NC1CCCCC1	i	i	i	i	i	i
Cc1ccc(NC(=O)c2ccc(Cl)cc2Cl)cc1O	i	i	94	39	i	i
COc1cccc(-c2c(C(=O)N/N=C/c3ccco3)nnn2-c2nonc2N)c1	i	i	i	i	i	i
COc1cccc(-c2nnc(NC(=O)Cc3cccs3)s2)c1	i	i	i	22	i	i
CCN(C(=O)c1ccco1)c1nnc(-c2ccc(OC)cc2)s1	i	i	+	30	i	i
CC1=NN(c2nc(-c3ccc(C)cc3)cs2)C(=O)C1N=Nc1cccc(C)c1 (stereo not drawn)	i	i	i	20	i	i
O=C(/C=C/Nc1ccc(S(=O)(=O)Nc2ncccn2)cc1)c1ccc(Cl)c(Cl)c1	i	?	i	i	i	i
CSc1ccccc1NC(=S)NCc1ccc(Cl)cc1	i	?	151.0	37.2	i	i
